The record followed here is PubChem BioAssay (NCATS).

In test [1] the target is Cellular tumor antigen p53 (Homo sapiens) (UniProt P04637). In words: Primary qHTS for small molecule compounds that upregulate eGFP-tagged delta133p53alpha (in N-terminal) cells. (AID 2060322). Further: nearly all actives have a fitted effect of over 75% in size. Further: potency means the concentration at half of the fitted maximal effect.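 On activation: cells pre-induced with doxycycline then dosed without doxycycline; series mostly up to about 56 µM; 0% = DMSO vehicle and 100% = reference activator.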 The conditions noted are these: NCI-H358 eGFP-delta133p53alpha fluorescence, 24 h; activation: stronger effect = higher value. An outline of the steps: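 NCI-H358 cells pre-induced 24 h with 10 ng/ml doxycycline for eGFP-delta133p53alpha, plated dox-free and exposed 24 h at 37C to titrated compounds. Fixed, Hoechst-stained; gated GFP peak intensity by laser scanning cytometry, normalized to DMSO (0%) and 57.5 uM 5-azacytidine (100%).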
Sequence of Cellular tumor antigen p53 (Homo sapiens) (P04637 whole entry, looked up): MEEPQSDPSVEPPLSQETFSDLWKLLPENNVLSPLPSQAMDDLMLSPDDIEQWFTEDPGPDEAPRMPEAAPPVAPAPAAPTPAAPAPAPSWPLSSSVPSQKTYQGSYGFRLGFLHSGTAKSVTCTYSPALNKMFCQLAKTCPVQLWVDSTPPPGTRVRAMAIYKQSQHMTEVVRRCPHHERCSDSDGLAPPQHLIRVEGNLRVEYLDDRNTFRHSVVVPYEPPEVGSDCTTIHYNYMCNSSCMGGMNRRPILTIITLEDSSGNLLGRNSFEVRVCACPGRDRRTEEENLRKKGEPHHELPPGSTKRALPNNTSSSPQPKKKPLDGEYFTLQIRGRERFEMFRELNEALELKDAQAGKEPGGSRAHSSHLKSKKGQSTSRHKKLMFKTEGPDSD
For orientation: Quantitative high-throughput screening tests each substance at several concentrations.

The target of test [2] is Aldehyde dehydrogenase, mitochondrial (Homo sapiens) (UniProt P05091). As to the kind of experiment: qHTS for Inhibitors of the Aldehyde Dehydrogenase Family (ALDH2) Primary screen (AID 2061308).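 Further: plate controls were vehicle for no effect and reference inhibitor for full effect; nearly all actives have a fitted effect of over 55% in size.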
Test [3] concerns the target Retinaldehyde dehydrogenase 3 (Homo sapiens) (UniProt P47895). As to the kind of experiment: qHTS for Inhibitors of the Aldehyde Dehydrogenase Family (ALDH1A3) Primary screen (AID 2061315).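 Further: plate controls were DMSO vehicle for no effect and reference inhibitor for full effect.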

Records with an inconclusive call do not appear. Values without a mark were called inactive. Calls of active or inactive are those of the source. The call rests on the fitted dose curve; in most records, active means well fitted curve in the direction sought with a large enough effect; inconclusive means small, poorly fitted or top-dose-only effect, or another doubt; inactive means no such curve, though single readings can be large; an effect the other way counts as inactive or inconclusive. Peptide text beside a SMILES is read from it.

In the case of `C/C=C/C1=CC2=CC(=O)C(C)(O)C(OC(=O)c3c(C)cc(O)cc3O)C2CO1` (stereo not given), the activation in test [1] is -12.2%. The Potency entry in test [2] and in test [3] was “inactive” each time.

In the case of `CC1[C@@H](O)[C@@H](O)C2[C@]3(C)C(C[C@H]4OC(=O)[C@H](O)[C@]1(O)[C@@]24C)C(C)(O)C[C@H](O)[C@H]3O` (stereo not given in full), in test [1], the activation was -16%. The Potency result in test [2] and in test [3] was “inactive” throughout.

On to `COc1ccc(S(=O)(=O)Nc2cc(Cl)cc(Cl)c2OC)cc1N1CCNCC1`, for which, in test [1], the activation is 8.04%. Also, the Potency entry in test [2] and in test [3] was “inactive” in each case.

On to `CCC(C)(O)C(O)C(=O)OCc1ccc(O[C@@H]2O[C@H](CO)[C@@H](O)[C@H](O)[C@H]2O)cc1` (stereo not given in full), for which, in test [1], the activation was -6.87%. Besides, the Potency entry in test [2] and in test [3] was “inactive” each time.

Turning to `COc1cc(C(=O)NC2CCN(C)CC2)ccc1Nc1ncc2c(n1)N(C1CCCC1)CC(F)(F)C(=O)N2C`, the activation in test [1] was 29.5%. For the same compound, the Potency result in test [2] and in test [3] was “inactive” throughout.

Turning to `COc1cccc(CN(C(=O)CC(C)(C)C)[C@H]2C[C@H](C(=O)N3CCNCC3)N(Cc3ccc4c(c3)OCO4)C2)c1`, in test [1], the activation is 1%. In addition, the Potency result in test [2] and in test [3] was “inactive” each time.

Take `C[C@@H]1O[C@@H](O[C@H]2[C@H](O)[C@@H](O)[C@H](OC3CCC4(C)C5CCC(C)(C(CO)OC6OC(CO)C(O)C(O)C6O)CC5=CCC4C3(C)C)O[C@@H]2CO)[C@H](O)[C@H](O)[C@H]1O` (stereo not given in full): in test [1], the activation was -22.9%. Also, the Potency result in test [2] and in test [3] was “inactive” in each case.

`C=CCc1ccc(O[C@@H]2O[C@H](CO)[C@@H](O)[C@H](O)[C@H]2O)c(OC)c1`: in test [1], the activation was -19.6%. Moreover, the Potency entry in test [2] and in test [3] was “inactive” throughout.

As for `C[C@@H]1CC[C@]2(C(=O)O[C@@H]3O[C@H](CO)[C@@H](O)[C@H](O)[C@H]3O)CC[C@]3(C)C(=CCC4[C@@]5(C)C[C@@H](O)[C@H](O)C(C)(C)C5CC[C@]43C)C2[C@]1(C)O` (stereo not given in full), in test [1], the activation is -17.6%. Besides, the Potency entry in test [2] and in test [3] was “inactive” throughout.

In the case of `C[C@]12C=CC(=O)C=C1CC[C@@H]1[C@@H]2[C@@H](O)C[C@@]2(C)[C@H]1CC[C@]2(O)C(=O)COC(=O)CCC(=O)O`, the activation in test [1] was 13%. The Potency result in test [2] and in test [3] was “inactive” each time.

`C=C(C(=O)O)[C@H]1C[C@]2(C)[C@@H](O)CC[C@]23O[C@H]1C[C@@H]3C`: in test [1], the activation was 18.8%. The Potency result in test [2] and in test [3] was “inactive” throughout.

For `CC1=C(C(=O)O)/C(=C/CO[C@@H]2O[C@H](COC(=O)/C=C/c3ccc(O)cc3)[C@@H](O)[C@H](O)[C@H]2O)C(O)C1` (stereo not given in full), the activation in test [1] is -17.6%. The Potency entry in test [2] and in test [3] was “inactive” in each case.

For the compound `CC(C)C1NC(=O)CNC(=O)C2CCCN2C(=O)C(Cc2c[nH]c3ccccc23)NC(=O)CNC(=O)C(Cc2ccc(O)cc2)NC(=O)CNC1=O` (stereo not given) (cyclo(GVGYGWP); configuration not given here), the activation in test [1] is -6.25%. For the same compound, the Potency entry in test [2] and in test [3] was “inactive” throughout.

As to `C/C=C(/C)C(=O)OC1CC(C)(C)CC2C3=CCC4C5(C)CCC(OC6OC(C)C(OC7OC(C(=O)O)C(O)C(OC8OC(CO)C(O)C(O)C8OC8OC(CO)C(O)C(O)C8O)C7O)C(O)C6O)C(C)(C)C5CCC4(C)C3(C)C(OC(=O)/C=C/C=C/C=C/CCC)C(OC(C)=O)C12CO` (stereo not given), the activation in test [1] is 14.5%. The results for the activity change, negative = inhibition in test [2] and in test [3] were 6.9% [at 11.2 µM] and 9.07% [at 11.2 µM], respectively.

As to `CC1(C)C2CC[C@]3(C)C(C(=O)C=C4[C@H]5C[C@@](C)(C(=O)O)CC[C@]5(C)CC[C@]43C)[C@@]2(C)CC[C@@H]1O` (stereo not given in full), the activation in test [1] is 6.87%. In addition, the Potency result in test [2] and in test [3] was “inactive” each time.

For the compound `COC(=O)c1ccccc1O[C@@H]1O[C@H](CO)[C@@H](O)[C@H](O)[C@H]1O[C@@H]1O[C@@H](C)[C@H](O)[C@@H](O)[C@H]1O`, in test [1], the activation was -10.7%. The Potency result in test [2] and in test [3] was “inactive” throughout.

Turning to `CO[C@H]1/C=C/C=C/C=C/C[C@H](OC(=O)[C@@H](C)NC(=O)C2CCCCC2)[C@H](C)[C@@H](O)/C(C)=C/CCc2cc(O)cc(c2)NC(=O)C1`, in test [1], the Potency is 2.81 µM (active). Besides, the Potency entry in test [2] and in test [3] was “inactive” throughout.

On to `Cn1cc(S(C)=O)c(=O)c2ccc(F)cc21` (stereo not given), for which, in test [1], the activation is -7.53%. Further, the Potency result in test [2] and in test [3] was “inactive” in each case.

Take `CC(=O)O[C@H]1[C@H](O[C@H]2CC[C@]34C[C@]35CC[C@]3(C)[C@@H]([C@@]6(C)CC[C@@H](C(C)(C)O)O6)[C@@H](O)C[C@@]3(C)[C@@H]5C[C@H](O[C@@H]3O[C@H](CO)[C@@H](O)[C@H](O)[C@H]3O)[C@H]4C2(C)C)OC[C@@H](OC(C)=O)[C@@H]1O`: the activation in test [1] was -7.67%. Moreover, the Potency entry in test [2] and in test [3] was “inactive” in each case.

For `CCCC(=O)NCCc1csc(-c2ccc(Cl)cc2)n1`, the activation in test [1] was 1%. The Potency entry in test [2] and in test [3] was “inactive” in each case.
